Consider six molecules from PubChem BioAssay (Tox21).

Unmarked numbers belong to inactive results. Inconclusive results are not listed. The source made the active and inactive calls. Unless noted, the call rests on the fitted dose curve; in most records, active means well fitted curve in the direction sought with a large enough effect in the repeat runs; inconclusive means weak or mixed curves; inactive means no such curve, though single readings can be large; an effect the other way counts as inactive or inconclusive.

The nature of experiment [1]: A CellTox Green Cytotoxicity Assay to monitor cytotoxicity in HepG2 cells - 0 hour (AID 1224882). Further: nearly all actives have a fitted effect of over 35% in size. A digest of the protocol: (§1)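 Continuous culture of HepG2 cells with a membrane-impermeant DNA dye; rising fluorescence marks dead cells. Compound exposure lasted up to 40 h at 37 C, with reads every 8 h from 0 h.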
Experiment [2] in a line: A CellTox Green Cytotoxicity Assay to monitor cytotoxicity in HepG2 cells - 32 hour (AID 1224883). Further: nearly all actives have a fitted effect of over 50% in size. A digest of the protocol: as §1
Experiment [3] in a line: A CellTox Green Cytotoxicity Assay to monitor cytotoxicity in HEK293 cells - 8 hour (AID 1224884). Further: nearly all actives have a fitted effect of over 35% in size. In short, it runs like this:
(§2)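 Each value comes from one timepoint of a single continuous run in which HEK293 cells with CellTox Green were exposed to compound for up to 40 h at 37 C, dye fluorescence rising with cell death.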

Experiment [4] in a line: qHTS RealTime-Glo MT Cell Viability Assay in HepG2 cells - 16 hour (AID 1224885). Further: nearly all actives have a fitted effect of over 50% in size. In short, it runs like this: (§3)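 Luminescence read-out: viable HepG2 cells reduce a prosubstrate to a NanoLuc substrate, giving a signal proportional to live cell number. Reads taken at 0, 8, 16, 24, 32 and 40 h of compound exposure at 37 C.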
Experiment [5] can be described thus: qHTS RealTime-Glo MT Cell Viability Assay in HEK293 cells - 24 hour (AID 1224886). Further: top concentration of the series differs between compounds; nearly all actives have a fitted effect of over 50% in size. In short, it runs like this: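 Nonlytic real-time viability readout: viable cells convert prosubstrate to NanoLuc substrate, giving luminescence proportional to live cell number. HEK293, 600 cells/well, compound added after 5 h, continuous culture at 37 C.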
Background: In qHTS, concentration-response curves come from the screen itself.

Experiment [6] in a line: qHTS RealTime-Glo MT Cell Viability Assay in HEK293 cells - 8 hour (AID 1224887). Further: top concentration of the series differs between compounds; nearly all actives have a fitted effect of over 50% in size. A digest of the protocol: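 qHTS format; HEK293 cells with NanoLuc/prosubstrate reagent, 37 C/5% CO2 for 5 h pre-dosing; compounds 23 nL in DMSO; luminescence at each time point reflects viable cells.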
A short description of experiment [7]: A CellTox Green Cytotoxicity Assay to monitor cytotoxicity in HEK293 cells - 16 hour (AID 1224888). Further: nearly all actives have a fitted effect of over 35% in size. A digest of the protocol:
as §2

Experiment [8] can be described thus: qHTS RealTime-Glo MT Cell Viability Assay in HepG2 cells - 0 hour (AID 1224889). Further: nearly all actives have a fitted effect of over 50% in size. In short, it runs like this: as §3
The nature of experiment [9]: A CellTox Green Cytotoxicity Assay to monitor cytotoxicity in HepG2 cells - 8 hour (AID 1224890). Further: nearly all actives have a fitted effect of over 45% in size. A digest of the protocol:
as §1

Experiment [10] can be described thus: qHTS assay to identify small molecule antagonists of the estrogen receptor alpha (ER-alpha) signaling pathway using the BG1 cell line in the presence of 0.1 nM 17-beta-estradiol - cell viability counter screen (AID 1259241). Further: nearly all actives have a fitted effect of over 40% in size. Further: potency means the concentration at half of the fitted maximal effect. In short, it runs like this:
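Cytotoxicity counter-screen: live-cell protease activity measured by fluorescence (30 min reagent step) in the same wells. Cells were VM7Luc4E2 with endogenous ER-alpha and ERE-driven luciferase, treated 22 hr at 37C alongside 0.1 nM 17beta-estradiol final.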

Experiment [11] is described as follows: qHTS assay to identify small molecule antagonists of the androgen receptor (AR) signaling pathway using the MDA cell line in the presence of 0.5 nM R1881 - cell viability counter screen (AID 1259242). Further: nearly all actives have a fitted effect of over 45% in size. Further: potency means the concentration at half of the fitted maximal effect. A digest of the protocol: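 Fluorescence from CellTiter-Fluor, which reports protease activity of live cells, was read 30 min after reagent addition to MDA-kb2 cells that had been incubated 16 hr with compound and 0.5 nM R1881.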

Experiment [12] concerns the target Estrogen receptor (Homo sapiens) (UniProt P03372). Nature of the experiment: qHTS assay to identify small molecule antagonists of the estrogen receptor alpha (ER-alpha) signaling pathway using the BG1 cell line in the presence of 0.1 nM 17-beta-estradiol (AID 1259244). Further: nearly all actives have a fitted effect of over 50% in size. In short, it runs like this:
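Quantitative high-throughput screen in VM7Luc4E2 cells: compound plus 0.1 nM E2 (final), 22 h, 37C, 5% CO2; ONE-Glo added, 30 min room temperature, luminescence measured.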

A short description of experiment [13]: qHTS assay to identify small molecule phospholipidosis (PLD) inducers (AID 1259344; active means well fitted curve in the direction sought with a large enough effect; an effect the other way counts as inactive or inconclusive). A digest of the protocol: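 Fluorescent phospholipid staining (LipidTOX Red) measured by automated microscopy in fixed HepG2 cells after 24 h treatment; nuclei counterstained with Hoechst 33342; amiodarone as reference inducer.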
A short description of experiment [14]: qHTS assay to identify small molecule HDAC inhibitors (AID 1259364). Further: top concentration of the series differs between compounds; nearly all actives have a fitted effect of over 45% in size. In short, it runs like this:
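Endogenous HDAC class I/II activity was measured in wild-type HCT-116 cells by HDAC-Glo luminescence after 2 h compound treatment.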

Experiment [15] in a line: qHTS assay to identify small molecule HDAC inhibitors - cell viability counter screen (AID 1259365). Further: nearly all actives have a fitted effect of over 50% in size. Further: potency means the concentration at half of the fitted maximal effect. In short, it runs like this:
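CellTiter-Glo luminescence (30 min, room temperature) reported viability after a 2 h compound exposure at 37 C. Cells: wild-type HCT-116, 1,500 per well, seeded the night before.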

Experiment [16] in a line: qHTS assay to identify small molecule antagonists of the sonic hedgehog signaling (Shh) pathway - cell viability counter screen (AID 1259367). Further: nearly all actives have a fitted effect of over 55% in size. A digest of the protocol:
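Using CellTiter-Fluor, viability of Gli1-Luc reporter 3T3 cells is read by fluorescence in the wells used for the Shh luciferase assay. Treatment lasts 23 hr with conditioned medium, then reagent 1 hr at 37C.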

The nature of experiment [17]: qHTS assay to identify small molecule agonists of the sonic hedgehog signaling (Shh) pathway (AID 1259368; calls by dose curve;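 further: NIH/3T3-derived 3T3Gli1-Luc cells carrying a stable Gli1-driven firefly luciferase reporter; series mostly up to about 92 µM; nearly all actives have a fitted effect of over 15% in size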). In short, it runs like this:
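Luminescent signal was taken as a measure of Gli1-controlled luciferase expression in stably transfected NIH/3T3-derived cells that had been treated for 24 hr with compounds delivered in DMSO.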

A short description of experiment [18]: qHTS assay to identify small molecule antagonists of the sonic hedgehog signaling (Shh) pathway (AID 1259369; calls by dose curve; further: nearly all actives have a fitted effect of over 45% in size). A digest of the protocol:
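Screening used 3T3Gli1-Luc cells at 2,000 per well, compounds delivered in DMSO, and conditioned medium as agonist stimulus; plates incubated 24hr at 37 C and 5% CO2 before a 30min luciferase step.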

The target of experiment [19] is Androgen receptor (Homo sapiens) (UniProt P10275). Description: qHTS assay to identify small molecule antagonists of the androgen receptor (AR) signaling pathway using the MDA cell line in the presence of 0.5 nM R1881 (AID 1259243). Further: nearly all actives have a fitted effect of over 50% in size. Further: potency means the concentration at half of the fitted maximal effect. In short, it runs like this:
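Inhibition of R1881 (0.5 nM final) induced reporter signal was measured in human MDA-kb2 cells; note the MMTV promoter also responds to GR. Exposure lasted 16 hr at 37C.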

A short description of experiment [20]: qHTS assay to identify small molecule agonists of the sonic hedgehog signaling (Shh) pathway - cell viability counter screen (AID 1259366). Further: nearly all actives have a fitted effect of over 50% in size. Further: potency means the concentration at half of the fitted maximal effect. In short, it runs like this:
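Cytotoxicity counter screen: CellTiter-Fluor reagent added after 23 h compound exposure, then 1 h at 37C and fluorescence read. Cells were 3T3 Gli1-Luc, seeded 2,000 per well and dosed 4 h post-plating.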

Chain of Estrogen receptor (Homo sapiens) (P03372 whole entry, looked up): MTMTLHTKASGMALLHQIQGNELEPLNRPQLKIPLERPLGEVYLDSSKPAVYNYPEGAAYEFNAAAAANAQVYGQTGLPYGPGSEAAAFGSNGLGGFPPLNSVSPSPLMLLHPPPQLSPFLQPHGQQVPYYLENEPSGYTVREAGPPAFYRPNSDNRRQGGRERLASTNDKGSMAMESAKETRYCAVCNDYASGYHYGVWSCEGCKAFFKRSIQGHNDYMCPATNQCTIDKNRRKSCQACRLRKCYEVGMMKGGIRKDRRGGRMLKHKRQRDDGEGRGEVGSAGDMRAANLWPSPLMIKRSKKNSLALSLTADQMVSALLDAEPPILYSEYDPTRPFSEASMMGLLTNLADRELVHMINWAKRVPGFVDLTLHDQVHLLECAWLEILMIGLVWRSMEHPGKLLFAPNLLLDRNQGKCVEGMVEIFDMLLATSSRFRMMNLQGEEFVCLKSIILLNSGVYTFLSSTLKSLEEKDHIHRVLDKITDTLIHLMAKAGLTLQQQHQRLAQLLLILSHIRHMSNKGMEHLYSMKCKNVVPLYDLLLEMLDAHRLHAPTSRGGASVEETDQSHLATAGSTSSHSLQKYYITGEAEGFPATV
Chain of Androgen receptor (Homo sapiens) (P10275 whole entry, looked up): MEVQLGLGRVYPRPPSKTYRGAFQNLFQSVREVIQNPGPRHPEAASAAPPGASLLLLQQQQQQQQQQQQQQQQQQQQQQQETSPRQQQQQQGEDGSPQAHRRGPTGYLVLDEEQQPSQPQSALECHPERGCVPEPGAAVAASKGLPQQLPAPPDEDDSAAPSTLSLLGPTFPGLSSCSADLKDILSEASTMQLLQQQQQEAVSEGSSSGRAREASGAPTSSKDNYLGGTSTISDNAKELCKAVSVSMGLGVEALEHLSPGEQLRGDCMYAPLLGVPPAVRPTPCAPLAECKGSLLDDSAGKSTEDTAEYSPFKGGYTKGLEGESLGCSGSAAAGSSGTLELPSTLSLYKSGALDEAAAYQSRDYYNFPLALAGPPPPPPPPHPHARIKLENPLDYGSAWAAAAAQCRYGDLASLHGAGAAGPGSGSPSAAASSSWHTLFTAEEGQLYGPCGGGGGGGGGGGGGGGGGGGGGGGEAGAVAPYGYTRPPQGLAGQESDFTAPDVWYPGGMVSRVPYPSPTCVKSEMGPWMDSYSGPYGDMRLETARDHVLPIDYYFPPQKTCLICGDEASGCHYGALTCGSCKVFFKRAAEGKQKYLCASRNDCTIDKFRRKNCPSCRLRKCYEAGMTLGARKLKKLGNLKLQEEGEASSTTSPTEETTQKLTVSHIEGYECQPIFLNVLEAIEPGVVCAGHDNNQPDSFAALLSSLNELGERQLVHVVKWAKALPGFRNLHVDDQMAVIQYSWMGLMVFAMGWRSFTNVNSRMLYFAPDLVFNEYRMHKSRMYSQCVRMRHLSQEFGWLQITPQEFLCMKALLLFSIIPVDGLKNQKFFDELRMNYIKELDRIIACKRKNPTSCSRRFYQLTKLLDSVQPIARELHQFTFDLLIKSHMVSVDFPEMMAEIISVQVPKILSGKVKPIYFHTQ

`O=C(O)c1cc(-c2ccc(F)cc2F)ccc1O`: the Potency entry in experiment [1], in experiment [2], in experiment [3], in [4], in experiment [5] and in [6] was “inactive” each time. Besides, the Potency entry in experiment [7], in experiment [8], in experiment [9], in experiment [10], in experiment [11] and in [12] was “inactive” in each case. Further, the Potency entry in experiment [13], in experiment [14], in experiment [15], in experiment [16], in [17] and in experiment [18] was “inactive” throughout.
`CCN(CC)c1ccc2c(-c3ccc(S(=O)(=O)O)cc3S(=O)(=O)[O-])c3ccc(=[N+](CC)CC)cc-3oc2c1`: the Potency result in experiment [1], in [2], in experiment [3], in experiment [4], in experiment [5] and in [6] was “inactive” throughout. The Potency result in [7], in experiment [8], in [9], in experiment [17] and in [18] was “inactive” in each case. Further, the Potency in experiment [10] was 12.6 µM (active); in experiment [11], 25.1 µM (active); in experiment [19], 22.4 µM (active); in [15], 12.6 µM (active); in experiment [20] it was 9.99 µM (active).
For `CCCCCCCCCCOC(=O)c1ccccc1C(=O)OCCCCCCCC`, the Potency result in experiment [1], in experiment [2], in [3], in experiment [4], in experiment [5] and in experiment [6] was “inactive” throughout. For the same molecule, the Potency result in [7], in [8], in experiment [9], in experiment [10], in experiment [11] and in experiment [19] was “inactive” in each case. For the same molecule, the Potency result in [12], in experiment [14], in experiment [15], in experiment [20], in [16] and in experiment [17] was “inactive” each time. The Potency entry in [18] was “inactive”.
With `O[C@@H]([C@H](O)[C@H](O)CBr)[C@H](O)CBr`, the Potency entry in experiment [1], in [2], in experiment [3], in [4], in [5] and in experiment [6] was “inactive” each time. Also, the Potency result in [7], in experiment [8], in experiment [9], in experiment [10], in experiment [11] and in experiment [12] was “inactive” each time. Further, the Potency result in [13], in experiment [14], in [15], in [20], in experiment [16] and in experiment [17] was “inactive” in each case. For the same molecule, the Potency entry in experiment [18] was “inactive”.
`CCCCCC/C=C\CCCCCCCC(=O)O`: the Potency result in experiment [1], in [2], in experiment [3], in [4], in experiment [5] and in [6] was “inactive” in each case. The Potency entry in experiment [7], in experiment [8], in [9], in experiment [10], in [11] and in [12] was “inactive” in each case. Also, the Potency result in experiment [14], in experiment [15], in experiment [20], in experiment [16], in [17] and in experiment [18] was “inactive” each time.
For the molecule `CC(C)CCCCCOC(=O)CCS`, the Potency result in experiment [1], in experiment [2], in experiment [3], in experiment [4], in experiment [5] and in [6] was “inactive” in each case. The Potency entry in experiment [7], in [9], in experiment [10], in experiment [11], in experiment [12] and in [14] was “inactive” each time. The Potency result in experiment [15], in experiment [20], in experiment [17] and in experiment [18] was “inactive” each time.
